Measurements taken from PubChem BioAssay (NCATS).
Results filed as inconclusive are left out. Active and inactive are the calls of the source. Unless noted, calls follow the shape of the dose curve; as a rule, active = well fitted curve in the direction sought with a large enough effect; inconclusive = small, poorly fitted or top-dose-only effect, or another doubt; inactive = no such curve, though single readings can be large; an effect the other way counts as inactive or inconclusive.

Legend:
[1] = target: Calcium and integrin-binding protein 1 (Homo sapiens) (UniProt Q99828); experiment: Primary qHTS for Identification of Calcium Integrin Binding Protein 1 (CIB1) Competitor (AID 1508620);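 also: GST tagged CIB1 binding a fluorescein labelled alphaIIb integrin peptide tracer; top concentration of the series differs between compounds; % is scaled to controls: 0 for no effect and ±100 for the full control effect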
In short: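 Fluorescence polarization competition: CIB1-GST (1 uM final) preincubated with compound 15 min at room temperature, then FITC-labeled alphaIIb peptide (100 nM final) added for another 15 min. Polarization read at Ex 480/Em 540.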

[2] = Primary qHTS for small molecule stabilizers of the endoplasmic reticulum resident proteome: Secreted ER Calcium Modulated Protein (SERCaMP) assay (AID 1508630); also: % is scaled to controls: 0 for no effect and ±100 for the full control effect
In short: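 GLuc-SERCaMP-expressing SH-SY5Y cells, pretreated 16 h with compound, are challenged with thapsigargin to empty ER calcium stores; after 4 h, coelenterazine is added directly to the medium and luminescence is imaged.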

[3] = A High-Content qHTS Against Drug Library for the Identification of Small Molecules that Inhibit DYT1 Early Onset Primary Dystonia-Associated Cell Pathology (AID 1645839; calls by dose curve)
In short: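 Readout: %pathology, the punctate EGFP-TorsinA distribution from imaging, as the primary channel and cell count as the toxicity counterscreen. HEK293 Flp-In cells expressing delE TorsinA were induced with tetracycline and treated with compound for 48 h.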

[4] = target: Cytochrome P450 2D6 (Homo sapiens) (UniProt P10635); experiment: Cytochrome P450 family 2 subfamily D member 6 (CYP2D6) small molecule antagonists: luciferase biochemical (cell-free) qHTS assay (AID 1645840; active = well fitted curve in the direction sought with a large enough effect in the repeat runs; an effect the other way counts as inactive or inconclusive; also: nearly all actives have a fitted effect of over 55% in size; also: potency is read from the fitted curve at half-maximal effect)
In short: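 P450-Glo luminescent screen: recombinant CYP2D6 enzyme–proluciferin substrate mix preincubated with compound 10 min at room temperature, then NADPH regeneration added for 1 h at room temperature. Detection reagent added for 20 min; luciferin light read as relative luminescence units.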

[5] = target: Cytochrome P450 2C9 (Homo sapiens) (UniProt P11712); experiment: Cytochrome P450 family 2 subfamily C member 9 (CYP2C9) small molecule antagonists: luciferase biochemical (cell-free) qHTS assay (AID 1645842; active = well fitted curve in the direction sought with a large enough effect in the repeat runs; an effect the other way counts as inactive or inconclusive; also: nearly all actives have a fitted effect of over 55% in size; also: potency is read from the fitted curve at half-maximal effect)
In short: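 Luminescence, after 20 min with luciferin detection reagent, reflected CYP2C9 turnover during a 1 h NADPH-driven reaction at 37C. Enzyme-substrate mix contained 0.4% bovine serum albumin and was preincubated with compound 10 min at room temperature.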

[6] = Primary qHTS for inhibitors of nuclear receptor binding SET domain protein 2 (NSD2) in an isogenic RCH-ACV NSD2 p.E1099K mutant (9B) (AID 1645876); also: nearly all actives have a fitted effect of over 70% in size; also: potency is read from the fitted curve at half-maximal effect
[7] = Primary qHTS for inhibitors of nuclear receptor binding SET domain protein 2 (NSD2) in an RCH-ACV wild type WT cells (2C) (AID 1645877); also: nearly all actives have a fitted effect of over 70% in size; also: potency is read from the fitted curve at half-maximal effect
[8] = Confirmatory qHTS to identify inhibitors of SARS-CoV-2 cell entry (AID 1645844; calls by dose curve; also: % is scaled to controls: 0 for no effect and ±100 for the full control effect; nearly all actives have a fitted effect of over 45% in size)
In short: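 HEK293-ACE2 cells (Expi293F stably expressing human ACE2) were pretreated with compounds for 1 hr at 37C, then infected with MLV-based particles carrying Wuhan-Hu-1 spike (C-terminal 19-aa truncation). Luciferase luminescence read after 48 hr; normalized to spike PP (100%) and bald PP (0%).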

[9] = Cytotoxicity counterscreen for inhibitors of SARS-CoV-2 cell entry (AID 1645845; calls by dose curve; also: nearly all actives have a fitted effect of over 50% in size)
In short: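 Expi293F/hACE2 cells seeded overnight; cpd pin-transferred in DMSO, 1 h preincubation, + media, 48 h 37 C 5% CO2; ATPLite 1step luminescence; normalized to cells and no cells.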

[10] = Primary qHTS to identify inhibitors of SARS-CoV-2 cell entry (AID 1645846; calls by dose curve; also: nearly all actives have a fitted effect of over 45% in size); settings: activity change, negative = inhibition: at 57.1 µM (top of the series) unless noted
In short: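 Using luciferase-reporting pseudoviruses carrying Wuhan-Hu-1 spike, the screen tracks entry into stably ACE2-expressing cells over 48 hr. Activity is expressed relative to spike particles versus particles lacking any fusion protein.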

[11] = VSVG counterscreen qHTS to identify inhibitors of SARS-CoV-2 cell entry (AID 1645847; calls by dose curve; also: % is scaled to controls: 0 for no effect and ±100 for the full control effect; nearly all actives have a fitted effect of over 65% in size)
In short: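 Entry of VSV-G pseudotyped particles into human ACE2-expressing HEK293 cells was measured by luciferase luminescence 48 h after infection, with compound added 1 h beforehand.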

Papain (Carica papaya) = Papain (Carica papaya) (UniProt P00784); experiment: Primary qHTS assay for inhibitors of the protease papain (AID 1645873);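 also: papain turnover of Z-FR-AMC read as the AMC fluorescence gain over 10 min; % is scaled to controls: 0 for no effect and ±100 for the full control effect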
[12] = Counterscreen qHTS for small molecule stabilizers of the endoplasmic reticulum resident proteome: GLuc-NoTag assay (AID 1508627);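 also: SH-SY5Y cells given compound then 100 nM thapsigargin to empty ER calcium; 0% = thapsigargin alone and -100% = DMSO vehicle control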
In short: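 SH-SY5Y cells stably expressing constitutively secreted GLuc (no SERCaMP tag) were pre-incubated 5 h, treated with compound for 19 h, then 100 nM thapsigargin for 4 h at 37C; medium GLuc read by coelenterazine luminescence.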

[13] = Confirmatory qHTS for small molecule stabilizers of the endoplasmic reticulum resident proteome: Secreted ER Calcium Modulated Protein (SERCaMP) assay (AID 1508628); also: % is scaled to controls: 0 for no effect and ±100 for the full control effect; nearly all actives have a fitted effect of over 40% in size
In short: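 SH-SY5Y cells stably expressing GLuc-SERCaMP, treated 16 h with compound (primary 1.53, 7.67, 38.3 uM; confirmation 11 concentrations, up to 76.6 uM), then 100 nM thapsigargin for 4 h. Secreted Gaussia luciferase in medium read by coelenterazine luminescence.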

[14] = Cell Viability qHTS for small molecule stabilizers of the endoplasmic reticulum resident proteome (AID 1508629); settings: cell viability counter-screen, 100 nM thapsigargin for final 4 h;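 also: human SH-SY5Y neuroblastoma cells carrying the GLuc-SERCaMP reporter; compound exposure about 46 h in total before the viability read; % is scaled to controls: 0 for no effect and ±100 for the full control effect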

Sequence of Cytochrome P450 2D6 (Homo sapiens) (P10635 whole entry, looked up): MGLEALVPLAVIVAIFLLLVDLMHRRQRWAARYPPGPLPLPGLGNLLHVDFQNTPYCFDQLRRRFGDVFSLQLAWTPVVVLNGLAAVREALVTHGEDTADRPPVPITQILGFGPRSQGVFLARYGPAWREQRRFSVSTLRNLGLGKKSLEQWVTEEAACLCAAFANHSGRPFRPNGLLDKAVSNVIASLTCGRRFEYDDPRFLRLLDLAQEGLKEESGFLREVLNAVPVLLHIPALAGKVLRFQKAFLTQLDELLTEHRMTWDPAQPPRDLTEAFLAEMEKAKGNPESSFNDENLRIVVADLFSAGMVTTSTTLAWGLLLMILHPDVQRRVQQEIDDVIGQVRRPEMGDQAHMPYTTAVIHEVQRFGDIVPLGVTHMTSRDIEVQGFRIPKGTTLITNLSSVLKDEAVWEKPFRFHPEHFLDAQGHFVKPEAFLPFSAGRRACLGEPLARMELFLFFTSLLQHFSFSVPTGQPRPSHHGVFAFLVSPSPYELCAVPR
Sequence of Calcium and integrin-binding protein 1 (Homo sapiens) (Q99828 whole entry, looked up): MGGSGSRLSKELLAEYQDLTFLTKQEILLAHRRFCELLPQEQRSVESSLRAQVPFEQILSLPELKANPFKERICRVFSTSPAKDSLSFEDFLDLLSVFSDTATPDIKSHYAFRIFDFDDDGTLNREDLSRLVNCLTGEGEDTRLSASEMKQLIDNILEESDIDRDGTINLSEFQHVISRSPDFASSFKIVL
Sequence of Cytochrome P450 2C9 (Homo sapiens) (P11712 whole entry, looked up): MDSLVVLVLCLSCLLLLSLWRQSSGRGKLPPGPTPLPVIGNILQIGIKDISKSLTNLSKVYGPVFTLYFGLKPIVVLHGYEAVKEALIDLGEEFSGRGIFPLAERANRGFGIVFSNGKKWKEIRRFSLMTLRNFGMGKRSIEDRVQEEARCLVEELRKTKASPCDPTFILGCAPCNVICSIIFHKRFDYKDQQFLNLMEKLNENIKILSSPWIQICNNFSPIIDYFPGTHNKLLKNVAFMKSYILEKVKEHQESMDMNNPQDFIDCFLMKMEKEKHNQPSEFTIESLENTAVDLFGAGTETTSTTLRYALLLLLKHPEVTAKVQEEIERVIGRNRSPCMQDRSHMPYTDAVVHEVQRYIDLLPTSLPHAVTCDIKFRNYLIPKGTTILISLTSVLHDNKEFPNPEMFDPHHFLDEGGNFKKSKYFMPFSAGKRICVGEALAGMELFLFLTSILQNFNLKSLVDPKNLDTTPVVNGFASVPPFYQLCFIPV
Sequence of Papain (Carica papaya) (P00784 whole entry, looked up): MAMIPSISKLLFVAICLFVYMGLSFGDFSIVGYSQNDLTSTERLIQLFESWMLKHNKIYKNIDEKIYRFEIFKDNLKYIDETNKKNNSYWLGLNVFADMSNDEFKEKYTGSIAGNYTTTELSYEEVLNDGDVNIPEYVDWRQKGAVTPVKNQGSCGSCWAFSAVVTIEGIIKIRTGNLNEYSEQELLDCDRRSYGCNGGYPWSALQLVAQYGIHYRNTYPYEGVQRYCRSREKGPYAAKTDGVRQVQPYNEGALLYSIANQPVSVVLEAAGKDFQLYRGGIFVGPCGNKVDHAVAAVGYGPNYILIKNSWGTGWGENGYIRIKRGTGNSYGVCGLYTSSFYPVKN

CCCCCCC(=O)CCCCCC/C=C/C[C@@H](O)[C@H](O)[C@@](N)(CO)C(=O)O
inactive: Potency [1] | Potency [2] | outcome [3] | Potency [4] | Potency [5] | Potency [6] | Potency [7]

CC(C)c1cccc(C(C)C)c1O
inactive: Potency [1] | Potency [2] | outcome [3] | Potency [8] | Potency [9] | Potency [11] | outcome (Papain (Carica papaya)) | Potency [6]
-52.4%: activity change, negative = inhibition [10]

CC(Cc1ccccc1)N(C)Cc1ccco1 (configuration not stated)
inactive: Potency [1] | Potency [2] | Potency [5] | Potency [6] | Potency [7]
active: Potency [4] 2.45 µM

Nc1ccccc1
inactive: Potency [1] | Potency [2] | outcome [3] | Potency [5] | Potency [9] | Potency [6] | Potency [7]

O=C(N/N=C/c1ccc([N+](=O)[O-])o1)c1cc([N+](=O)[O-])cc([N+](=O)[O-])c1O
active: Potency [4] 0.617 µM
inactive: Potency [1] | Potency [2]

CC(C(=O)c1ccccc1)N(C)C (configuration not stated)
inactive: Potency [1] | Potency [2] | Potency [5]

CC(C)=CC1C(C(=O)OCN2C(=O)C3=C(CCCC3)C2=O)C1(C)C (configuration not stated)
active: Potency [5] 8.71 µM
inactive: Potency [1] | Potency [2] | outcome [3] | Potency [6] | Potency [7]

C[C@]12CCC(=O)C=C1CC[C@@H]1[C@H]3CC[C@](C)(O)[C@@]3(C)CC[C@@H]12
active: Potency [4] 43.5 µM | Potency [5] 42.6 µM | Potency [6] 34.7 µM | Potency [7] 21.9 µM
inactive: Potency [1] | Potency [2] | outcome [3]

CCCCC/C=C\C/C=C\C/C=C\C/C=C\CCCC(=O)NCC(=O)O
inactive: Potency [1] | Potency [2]

COP(=S)(OC)Oc1ccc(S(=O)(=O)N(C)C)cc1
inactive: Potency [1] | Potency [2] | outcome [3] | Potency [4] | Potency [10] | Potency [6]

CCc1cc2c(s1)-n1c(C)nnc1CN=C2c1ccccc1Cl
inactive: Potency [1] | Potency [2] | Potency [4] | Potency [5] | Potency [9]

COP(=S)(OC)Oc1ccc(SC)c(C)c1
inactive: Potency [1] | Potency [2] | outcome [3] | Potency [4] | Potency [9] | Potency [6] | Potency [7]
active: Potency [5] 3.89 µM
-16.5%: activity change, negative = inhibition [10]

NNc1ccccc1
inactive: Potency [1] | outcome [12] | Potency [13] | max response [14] -1.1% | Potency [5]

C=CCC1([C@H](C)CCC)C(=O)NC(=O)NC1=O
inactive: Potency [1]

C[C@]12CC[C@H]3[C@@H](CCC4=CC(=O)CC[C@@H]43)[C@@H]1CC[C@@H]2OC(=O)CCC1CCCCC1
active: Potency [6] 23.7 µM | Potency [7] 18.8 µM
inactive: Potency [1] | Potency [2] | outcome [3] | Potency [9]
